BaF3 tox = reduces parental Ba/F3 cell viability, JAK2V617F counter-screen; CellTiter-Glo ATP luminescence; inhibition, % at 5.6 µM; 220,000 compounds, 1.1% hits;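 active = inhibition above a per-campaign cutoff, the mean inhibition of all tested compounds plus 3 SD, cut at about 27% in these data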;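 note: 0% = DMSO wells and 100% = JAK Inhibitor I control wells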
IEC-6 cytotox = IEC-6 cytotoxicity, counter-screen for KLF5 inhibitors; luminescence viability; inhibition, % at 5 µM; 290,000 compounds, 0.78% hits; AID 1825; in the data active = inhibition above about 22%;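 note: 0% = plate median of test compound wells and 100% = cytotoxic reference compound wells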
Ba/F3 V617F tox = reduce viability of Ba/F3 cells dependent on JAK2V617F; inhibition, % at 5.6 µM; Ba/F3 EpoR-JAK2V617F viability, ATP luminescence; 220,000 compounds, 1.1% hits;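 active = inhibition above the campaign mean plus 3 SD over all tested compounds, cut at about 24% in these data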;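 note: cytokine-independent growth of Ba/F3 cells driven by EpoR plus mutant JAK2; 0% = DMSO-treated cells and 100% = JAK inhibitor I control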
APP transl inh = APP translation inhibition. 190,000 compounds, 0.82% hits. inhibition, % at 2 µM. SH-SY5Y APP 5'UTR-luciferase reporter, luminescence;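 active = inhibition above a set limit, derived from the sample mean plus 3 SD, cut at about 45% in these data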
KLF5 inh = kruppel-like factor 5 inhibition; DLD-1 KLF5 promoter-luciferase reporter, luminescence; inhibition, % at 5 µM; 290,000 compounds, 0.23% hits; AID 1700;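 active = inhibition above a per-plate limit of that plate's mean compound inhibition plus 3 SD, cut at about 60% in these data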;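 note: 0% = DMSO wells and 100% = LY294002 at 200 µM; higher means less KLF5 promoter-driven luciferase light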
* = called active by the depositor; · = not tested or not shown. Compounds with a hit are over-represented: about 1.8% of the library has one in this group of screens.

SMILES | BaF3 tox | IEC-6 cytotox | Ba/F3 V617F tox | APP transl inh | KLF5 inh
Oc1ccc(C(=S)N2CCN(c3cccc(Cl)c3)CC2)cc1 | 4 | 6 | 4 | 1 | -12
Cc1ccc(NC(=O)C2CCCCC2)c(O)c1 | 3 | 2 | 1 | -13 | -23
COc1ccc(-c2coc3cc4oc(=O)c5ccccc5c4cc23)cc1F | 1 | -1 | -3 | 96* | -36
CC(=O)Nc1ccc(S(=O)(=O)N(C)CC(=O)N/N=C/c2ccncc2)cc1 | · | 0 | · | · | 13
COc1ccc(-n2cc(-c3ccc(OC)c(OC)c3)[nH]c2=S)cc1 | 1 | 1 | -4 | -13 | -54
CC(C)Oc1ccc(S(=O)(=O)N2CCOCC2)cc1NC(=O)c1ccc(N2CCCC2=O)cc1 | · | 2 | · | · | -11
C/C(=N/NC(=O)c1ccccn1)c1ccncc1 | · | 6 | · | · | -117
Cc1cc(NC(=S)NC(=O)c2ccccc2)ccc1-c1cc2ccccc2oc1=O | 6 | 3 | 0 | 69* | -19
COc1cccc(-c2nc(CS(=O)(=O)CC(=O)NC3CCCCC3C)c(C)o2)c1 (stereo unspecified) | · | -1 | · | · | -12
Cc1nnc(N2C(=O)C(=O)/C(=C(/O)c3ccc4c(c3)OCCO4)C2c2ccc([N+](=O)[O-])cc2)s1 (stereo unspecified) | · | -9 | · | · | -18
O=C(OCc1ccccc1)N1CCCC1/C=C/CN1CCOCC1 (stereo unspecified) | 2 | 1 | 0 | 63* | -4
Cc1cccc(N2CC(O)(c3cccs3)[N+]3=C2CCCC3)c1C (stereo unspecified) | 36* | 8 | 24* | -5 | -9
Cc1cc(/C=c2/sc3nc4ccccc4n3c2=O)c(C)n1-c1ccccn1 | 0 | 5 | -1 | 60* | 28
CC(C)(C)c1nnc(N/N=C/c2ccccc2O)n(N)c1=O | 1 | -3 | -3 | 76* | 19
CCOC(=O)c1c(C)n(C)c2ccc(OC)c([N+](=O)[O-])c12 | 1 | 2 | -1 | 0 | -40
C=CC[n+]1ccn(-c2nc3ccccc3nc2[N-]S(=O)(=O)c2cccs2)c1 | 86* | -1 | 92* | · | -20
COc1ccc2[nH]c(C)c(CCN(Cc3cccs3)C(=S)Nc3cccc(F)c3)c2c1 | 51* | -5 | 45* | -2 | -29
Cc1ccc(C#CC[N+](C)(C)CC#Cc2ccccc2)cc1 | 68* | 2 | 85* | 10 | 0
COc1cccc(Nc2nnc(SCc3cc([N+](=O)[O-])cc4c3OCOC4)s2)c1 | 4 | 2 | 3 | 92* | 5
O=C(CCSCc1cccc(F)c1)NCCc1ccccc1 | · | 0 | · | · | -28
CCOCc1nnc(NC(=O)c2ccc(OC)cc2)s1 | -1 | -4 | -1 | 47* | -66
Cc1ccc(NC(=O)/C=C/c2ccc([N+](=O)[O-])s2)cc1 | 2 | -1 | -1 | 84* | -16
Cc1ccc(NC(=O)CCn2c(=O)c3cccn3c3ccccc32)c(C)c1 | · | -8 | · | · | -23
O=C(CNC(=S)N(Cc1ccccc1)Cc1cccnc1)NCCN1CCOCC1 | -2 | -6 | -5 | 8 | -27
O=c1[nH]c(COc2ccccc2)nc2ccccc12 | · | 3 | · | · | -115
SMILES | BaF3 tox | IEC-6 cytotox | Ba/F3 V617F tox | APP transl inh | KLF5 inh
Cc1ccsc1C(=O)NCCc1ccc(S(N)(=O)=O)cc1 | · | -4 | · | · | 1
CCOc1cc(C(=O)N/N=C(\C)Cc2ccc(OC)cc2)cc(OCC)c1OCC | 2 | 0 | -2 | 86* | -3
Clc1ccc(-n2ncc3c(N4CCCCCC4)ncnc32)cc1 | 0 | 3 | -4 | -27 | 3
COCCn1c(=S)[nH]c2cc(C(=O)NCCc3ccccc3)ccc2c1=O | · | 5 | · | · | -28
C=CCn1c(O)c(N=NC(=S)Nc2cccc(C)c2)c2ccccc21 | 7 | 20 | 4 | 66* | -14
O=C1NCCN/C1=C\C(=O)c1ccccc1 | 1 | 3 | -1 | 74* | -51
CC(C)(C)c1ccc(-c2nc(C=O)c3ccccn23)cc1 | 3 | 5 | 0 | -4 | -16
Cc1nn(C)c2ncc(C(=O)c3cc(F)ccc3O)cc12 | 3 | -5 | -2 | 52* | -27
CNc1ccccc1C(C)(C)c1cc(-c2cccc(OC)c2)no1 | 56* | -1 | 48* | 3 | -19
COCCCNC(=S)NNC(=O)C1CC1c1ccc(C(C)(C)C)cc1 (stereo unspecified) | 38* | -2 | 7 | -17 | -21
CCc1ccc2nc(NC(=O)Cn3cnc4ccccc4c3=O)sc2c1 | 39* | 2 | 33* | -15 | -24
Cc1n[nH]c(C)c1S(=O)(=O)N(CC(=O)Nc1ccc2c(c1)OCCO2)c1ccc(C(C)C)cc1 | 8 | 4 | 5 | 16 | -9
Cc1cccc(N2CCN(C(=S)Nc3ccc4nc(N5CCN(C)CC5)cc(C)c4c3)CC2)c1C | 2 | -1 | -2 | 87* | -24
CC(C(=O)c1ccc(-c2ccccc2)cc1)[n+]1cccc(C(N)=O)c1 (stereo unspecified) | · | -2 | · | · | 1
COc1ccccc1-n1nnnc1SCC(=O)Nc1cc(C)on1 | 2 | 6 | -1 | -4 | 11
COc1ccc(-n2ncc(Cl)c(Cl)c2=O)cc1 | -9 | 61* | 9 | 92* | -10
c1ccc(-c2c[n+]3c(n2-c2ccccc2)SCC3)cc1 | 61* | -1 | 66* | · | -20
COc1cc2cc(/C=C/C(=O)c3ccco3)c(Cl)nc2cc1OC | 5 | -2 | 2 | 50* | -27
O=C(NCCN1CCOCC1)NC1(C(F)(F)F)Oc2ccccc2O1 | 9 | 3 | 2 | 5 | -2
CC(NC(=O)Cc1ccsc1)c1ccc(F)cc1 (stereo unspecified) | · | 4 | · | · | -25
O=C(CSc1nnnn1C1CCCCC1)Nc1ccc(F)cc1 | 56* | -6 | -3 | 6 | -29
N#Cc1nc(COc2ccc(F)cc2)oc1N1CCN(Cc2ccccc2)CC1 | 3 | 5 | -1 | 5 | 13
Cn1c(=O)cc(OCCCC(=O)NC2CCCC2)c2ccccc21 | 45* | 21 | 51* | -2 | -45
Cn1nnnc1NCc1ccccc1F | · | -2 | · | · | 1
CCC(=NCCc1c(C)[nH]c2ccc(C)cc12)C1=C(O)CC(c2ccccc2)CC1=O (stereo unspecified) | 6 | -2 | -2 | 95* | -31
CCC(C)(C)c1ccc(OCCCC[n+]2ccccc2)c(C(C)(C)CC)c1 | 85* | 6 | 100* | -7 | 13
Clc1cccc(Cl)c1Cn1nnc(N2CCCC2)n1 | 61* | 0 | 34* | · | -26
Cc1ccc(OCC(=O)N/N=C/C=C/c2ccco2)cc1 | 2 | -2 | 2 | -16 | -20
